# Laboratory results from PubChem BioAssay.
# Activity calls are given as the source filed them.
# Key:
# Albumin (Bos taurus) = Albumin (Bos taurus) (UniProt P02769); experiment: bovine serum albumin binders on microarray, profiling panel, artefact control for SMM control protein annotation, biochemical, small-molecule microarray, Alexa647 label, 635/667 nm fluorescence (AID 1118); details: BSA-A647 binding, fluorescence 635 nm, higher = more signal;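 further: score merges 667 nm emission intensity and signal-to-noise per printed compound spot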
# Albumin (Bos taurus), sequence (P02769 whole entry, looked up): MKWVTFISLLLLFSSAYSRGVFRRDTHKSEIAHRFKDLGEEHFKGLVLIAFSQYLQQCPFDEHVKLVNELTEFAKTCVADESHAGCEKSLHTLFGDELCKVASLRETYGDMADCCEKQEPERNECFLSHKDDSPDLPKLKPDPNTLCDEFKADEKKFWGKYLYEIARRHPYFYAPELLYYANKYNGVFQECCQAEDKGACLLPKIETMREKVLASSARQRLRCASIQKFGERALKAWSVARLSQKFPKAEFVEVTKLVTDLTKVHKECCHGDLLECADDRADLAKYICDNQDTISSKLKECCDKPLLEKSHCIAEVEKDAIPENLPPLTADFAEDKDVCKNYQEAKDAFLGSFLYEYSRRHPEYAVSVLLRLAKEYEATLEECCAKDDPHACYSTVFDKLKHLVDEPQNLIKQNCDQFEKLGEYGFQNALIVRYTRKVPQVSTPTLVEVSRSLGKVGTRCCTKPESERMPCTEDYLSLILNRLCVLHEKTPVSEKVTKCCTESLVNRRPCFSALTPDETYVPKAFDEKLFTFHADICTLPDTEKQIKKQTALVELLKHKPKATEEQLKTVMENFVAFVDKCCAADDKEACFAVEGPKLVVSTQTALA
# [1] = small-molecule microarray binders of probe aXIP, primary screen, biochemical, NeuroSMM set, 635/667 nm fluorescence (AID 1119); details: higher = more signal, called active from +8 up or from −8 down;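 further: probe is the protein aXip251-270 applied at 1 µg/mL to compound-printed slides; binding of probe to printed compounds measured as 667 nm fluorescence plus signal to noise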
# [2] = small-molecule binders of probe aNOTCH3, primary screen, biochemical, small-molecule microarray, 635/667 nm fluorescence (AID 1120); details: higher = more signal;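 further: probe is a biotin-tagged antibody raised against NOTCH3 rather than NOTCH3 protein; score merges spot fluorescence near 667 nm with spot signal to noise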
# [3] = small-molecule binders of probe aNOTCH2, primary screen, biochemical, small-molecule microarray, 635/667 nm fluorescence (AID 1121); details: higher = more signal;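 further: score merges feature fluorescence read at 667 nm with its signal to noise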
# [4] = molecular target: Carbonic anhydrase 2 (Homo sapiens) (UniProt P00918); experiment: CAII small-molecule binders, profiling panel, biochemical, small-molecule microarray, Alexa647-labelled CAII (AID 1122); details: CAII-A647 binding fluorescence, higher = more signal
# [5] = COS7 lysate on small-molecule microarray, probe aHis, 635 nm (AID 1123); details: COS7 cell lysate, fluorescence, higher = more signal;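 further: z-score combines 667nm fluorescence intensity with signal-to-noise per printed compound spot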
# [6] = compound binding in COS7 lysate, probe aLAP1, primary screen, cell lysate, small-molecule microarray (AID 1124); details: probe aLAP1, fluorescence, higher = more signal;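 further: lysate comes from COS7 cells expressing LAP1 and is applied at 0.3 µg/mL; score merges spot fluorescence near 667 nm with signal-to-noise over triplicate slides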
# Sam68 (KHDRBS1) = experiment: Sam68 small-molecule binders, primary screen, biochemical, small-molecule microarray, 635 nm fluorescence (AID 1125); details: small-molecule microarray binding, higher = more signal;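 further: score merges 667 nm channel intensity with signal to noise over triplicate slides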
# [7] = test system: Chordin-like protein 2 (CHRDL2); experiment: CHRDL2 small-molecule binders, primary screen, biochemical, small-molecule microarray, 635 nm fluorescence (AID 1126); details: small-molecule microarray binding, fluorescence 635 nm; higher = more signal;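 further: printed compound slides probed with Chrdl2 protein at 4 µg/mL for 1 h at 4 C; score merges 667 nm emission intensity with signal to noise over three replicate slides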
# [8] = molecular target: Concanavalin-A (Canavalia ensiformis) (UniProt P02866); experiment: ConA small-molecule binders, primary screen, artefact control for SMM control protein annotation, biochemical, small-molecule microarray, Alexa647 label, 635 nm (AID 1127); details: ConA-A647 binding fluorescence, higher = more signal;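 further: z combines 667 nm emission intensity with signal-to-noise across three replicate slides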
# Concanavalin-A (Canavalia ensiformis), sequence (P02866 whole entry, looked up): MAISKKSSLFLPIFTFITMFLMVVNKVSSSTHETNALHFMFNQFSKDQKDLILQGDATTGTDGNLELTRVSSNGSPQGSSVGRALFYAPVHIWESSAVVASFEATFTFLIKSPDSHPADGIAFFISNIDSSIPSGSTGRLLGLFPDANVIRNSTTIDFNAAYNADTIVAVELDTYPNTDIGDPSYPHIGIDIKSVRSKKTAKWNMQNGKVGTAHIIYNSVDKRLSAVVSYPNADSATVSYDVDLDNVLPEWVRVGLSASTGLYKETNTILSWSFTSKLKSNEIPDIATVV
SMILES,composite z-score (Albumin (Bos taurus)),composite Z-score [1],composite z-score [2],composite z-score [3],composite z-score [4],composite z-score [5],composite z-score [6],composite z-score (Sam68 (KHDRBS1)),composite z-score [7],composite z-score [8]
CC(C)(C)OC(=O)CC[C@]1(C(=O)O)COC(c2ccc(OCCCO)cc2)=N1,0.374,-0.0004 (inactive),0.102,-0.0966,0.803,1.11,-0.156,-1.05,-1.92,0.135
C[N+](C)(C)CCCCNC(=O)[C@H]1C[C@H]2C(=O)NCC(=O)N2[C@H]1c1ccc(O)cc1,-1.48,0.586 (inactive),0.175,-0.0457,0.568,1.56,1.01,0.852,1.39,1.14
COCCOC(=O)N1C(=O)[C@@]2(c3cc(C#CC4(O)CCCCCC4)ccc31)[C@H](C(=O)NC[C@H](O)c1ccccc1)[C@H]1C(=O)O[C@H](c3ccccc3)[C@H](c3ccccc3)N1[C@@H]2c1ccc(OCCO)cc1,0.067,0.244 (inactive),-0.0328,-0.0995,0.495,1.23,0.217,1.3,0.223,1.13
COc1ccc(C(=O)Nc2ccc(CN3C(=O)[C@]4(O[C@H](CCn5cc([C@H](O)c6ccccc6)nn5)[C@@H]([Si](C)(C)c5ccc(OC)cc5)[C@@H]4C)c4ccccc43)cc2)cc1,0.109,0.0958 (inactive),0.0026,-0.132,0.52,0.891,-0.127,0.619,-0.313,-0.0974
O=C1OCCC=C[C@H]2OC34C=CCN(Cn5nnc6ccccc65)C(=O)[C@H]3N(CCCCCO)C(=O)[C@@H]4C12 (stereo not given in full),0.428,0.266 (inactive),-0.193,-0.114,0.87,0.121,0.686,-0.464,-0.579,-1.55
CC(C)CN1C(=O)[C@@]2(Cc3ccccc31)c1ccccc1C(=O)N(Cc1ccccc1)[C@H]2c1ccc(CO)cc1,0.488,0.671 (inactive),-0.197,-0.138,0.441,0.179,0.254,-1.72,-1.03,-0.616
C=C(/C(=C/C[C@@H](OC(C)=O)c1ccccc1OCCO)c1cnc2ccccc2c1)C(C)C,0.23,1.17 (inactive),-0.0784,-0.0859,0.571,0.503,-0.0618,0.778,0.474,0.871
COC(=O)[C@@]1(Cc2ccc(OC)cc2)[C@H]2c3cc(C(=O)N4CCCC4)n(CCF)c3C[C@H]2CN1C(=O)c1ccccc1,0.978,0.573 (inactive),1.97,1.15,0.755,3.15,0.478,0.757,-0.258,0.99
COc1cccc(C[C@H]2C[C@@H](CO[Si](C(C)C)(C(C)C)C(C)C)N3C(=O)[C@]4(C(C)=O)O[C@]23[C@H]2C(=O)N(C)C(=O)[C@H]24)c1,0.614,-0.12 (inactive),-0.0647,-0.148,-0.0064,0.0217,-0.274,1.14,0.403,0.98
[N-]=[N+]=Nc1ccccc1[C@H]1OC(c2ccc(OCCCO)cc2)=N[C@@]1(Cc1ccccc1)C(=O)NCc1ccccc1,0.713,1.76 (inactive),0.256,-0.0714,0.497,1.46,0.112,1.31,0.125,1.02
COCCOC(=O)N1C(=O)[C@@]2(c3ccccc31)[C@H](c1ccc(OCCO)cc1)N1[C@H](c3ccccc3)[C@H](c3ccccc3)OC(=O)[C@H]1[C@@H]2C(=O)NC[C@H](O)c1ccccc1,0.128,0.774 (inactive),0.327,-0.084,0.505,1.91,0.123,1.29,0.508,1.02
COc1ccccc1CN1C(=O)c2ccccc2[C@](Cc2ccccc2I)(C(=O)NCCN2CCOCC2)[C@@H]1c1ccc(CO)cc1,0.655,-0.0337 (inactive),0.0629,-0.0288,0.646,1.71,1.01,1.29,0.617,1.1
COc1ccc([Si](C)(C)[C@@H]2[C@@H](CCO)O[C@]3(C(=O)N(Cc4cccc(N5C(=O)COc6ccccc65)c4)c4ccccc43)[C@H]2C)cc1,0.663,0.215 (inactive),-0.126,-0.0576,0.163,1.35,0.0386,0.19,-0.117,1.03
Cc1ccc(S[C@]2(C(=O)NCC(C)C)CC(=O)N(C3CCCCC3)[C@@H]2c2ccc(CO)cc2I)cc1,0.812,0.209 (inactive),-0.246,-0.0862,0.637,1.51,0.738,1.28,-0.0402,0.88
COCCOC(=O)N1C(=O)[C@@]2(c3cc(C#Cc4ccc(OC)cc4)ccc31)[C@H](C(N)=O)[C@H]1C(=O)O[C@H](c3ccccc3)[C@H](c3ccccc3)N1[C@@H]2c1ccc(OCCO)cc1,-0.884,0.393 (inactive),0.43,-0.0984,0.332,1.79,0.52,1.3,0.714,0.921
CCOC(=O)C[C@H]1[C@H](OC(=O)c2cc3ccccc3oc2=O)[C@@H](NC(=O)c2ccc3ccccc3n2)c2cc(OCCCO)ccc2N1C(=O)c1ccc2ccccc2n1,-0.407,0.581 (inactive),0.255,-0.0294,0.312,0.32,0.129,0.539,0.572,0.862
[N-]=[N+]=Nc1ccccc1C[C@]1(C(=O)NCCN2CCOCC2)N=C(c2ccc(OCCCO)cc2)O[C@H]1c1ccccc1N=[N+]=[N-],0.892,0.241 (inactive),0.505,0.141,0.584,2.84,0.505,1.29,0.415,1.15
CC1=C2[C@@H](CCc3ccccc3)OB(O)C[C@@H]2[C@@H]2C(=O)C=CC(=O)[C@@H]2C1,0.393,1.64 (inactive),-0.0677,0.0777,0.298,-0.0088,0.0435,1.01,0.483,0.793
CN1C(=O)C2C=CC(C(O)COCc3ccccc3)N(Nc3ccccc3)C2C1=O (stereo not given),0.898,-0.0217 (inactive),0.348,-0.127,0.81,1.44,-0.0468,0.616,-0.142,0.479
COC(=O)[C@@]1(Cc2ccccc2)[C@H]2c3cc(C(=O)N4CCCC4)n(CCO)c3C[C@H]2CN1C(=O)c1ccccc1,1.03,1.61 (inactive),1.37,0.853,0.841,2.35,1.41,1,0.443,0.886
CCC[C@@H]1C[C@@]1(CCC)[C@@H](NC(=O)c1cccs1)c1ccc(Cl)cc1,0.259,-0.222 (inactive),-0.102,-0.0617,0.247,0.855,-0.199,-0.0604,-0.693,-0.596
CCCCC(=C=CC[C@H](O)c1cccc(OCCO)c1)C[C@H](O)COCc1ccccc1,0.92,0.11 (inactive),-0.179,-0.107,0.697,0.972,-0.501,0.435,-0.592,0.0194
COc1cc2c(cc1OC)CN(C(=O)[C@@H]1[C@H]3C(=O)O[C@H](c4ccccc4)[C@H](c4ccccc4)N3[C@H](c3ccc(OCCO)cc3)[C@@]13C(=O)Nc1ccc(C#CCCO)cc13)CC2,0.379,1.29 (inactive),0.81,-0.0669,0.428,2.92,0.364,1.3,0.703,1.02
C=C(CCCC)/C(=C/C[C@@H](OC(=O)c1ccncc1)c1ccccc1OCCO)c1cc(C(=O)OC)ccc1OC,0.865,-0.0662 (inactive),0.125,-0.0317,0.616,1.28,0.902,1.25,-0.0027,-0.251
Cc1ccc(F)cc1S(=O)(=O)N[C@@H]1CCN(C(=O)c2ccc(OC(C)C)cc2)C1,0.0765,-0.107 (inactive),0.116,-0.184,-0.0494,0.644,0.194,1.13,0.686,0.0897
CCCC=C(CCC)[C@@H](NC(=O)Cc1ccccc1)c1ccc(C(=O)OC)cc1,0.506,0.0119 (inactive),0.934,0.0754,0.405,1.69,0.615,0.844,0.549,0.31
CN(C)CCCN1C(=O)[C@@]2(Cc3ccccc31)c1ccccc1C(=O)N(Cc1ccccc1)[C@H]2c1ccc(CO)cc1,-0.153,0.634 (inactive),-0.109,-0.181,-0.0077,-0.258,-0.485,0.347,0.757,0.544
CC(C)CNC(=O)[C@@]1(C)c2ccccc2C(=O)N(Cc2ccccc2)[C@H]1c1ccc(CO)cc1,-0.928,3.02 (inactive),-0.352,-0.133,0.788,1.19,1.16,-0.992,-2.5,-1.44
COCCOC(=O)N1C(=O)[C@@]2(c3cc(C#Cc4ccc(OC)cc4)ccc31)[C@H](c1ccc(OCCO)cc1)N1[C@H](c3ccccc3)[C@H](c3ccccc3)OC(=O)[C@H]1[C@@H]2C(N)=O,0.641,0.498 (inactive),0.132,-0.0404,0.573,0.441,0.617,1.35,0.488,1.16
C=C(COC)C(=O)CC[C@H](OC(=O)c1ccccc1-c1ccccc1C(=O)O)c1ccc(OCCO)cc1,0.369,0.161 (inactive),0.0628,-0.117,0.425,0.276,1.12,1.09,0.498,0.527
